Screening data as filed in PubChem BioAssay.
SW480 rerep: inducers of DNA re-replication in SW480 colon cancer cells | hit rate 1.8% among 340,000 | SW480 DNA re-replication, Hoechst DNA content imaging, 48 h | Potency, µM (highest dose often 46.1 µM), for inactives: at the top dose re-replication activation, actives largely listed as activators | AID 624297; further: % of control where 0% means no effect; nearly all actives have a fitted effect of over 55% in size
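Compounds, transferred as 23 nL by pin tool, were incubated with cells for 48 hr; DNA content per nucleus was then quantified by Hoechst staining and fluorescence plate imaging.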
KB-3-1 tox: kills parental KB-3-1 adenocarcinoma cells. KB-3-1 viability, CellTiter-Glo ATP luminescence, 72 h. Potency, µM (doses to about 46.1 µM), hits mostly cytotoxic. hit rate 1.4% among 400,000; further: on the % scale 0 is the no-effect control and ±100 the full control effect; nearly all actives have a fitted effect of over 60% in size
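Multi-concentration cytotoxicity screen in KB-3-1 cells grown in DMEM lacking phenol red with 10% FBS. After 72 h at 37 °C with compound, ATP-dependent luminescence was recorded.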
KB-V1 cytotox: KB-V1 MDR subline cytotoxicity; KB-V1 MDR cells viability, CellTiter-Glo, 72 h; Potency, µM (titrated, usually from 46.1 µM), usual class: cytotoxic; hit rate 3.4% among 400,000; AID 1347076; further: on the % scale 0 is the no-effect control and ±100 the full control effect; nearly all actives have a fitted effect of over 60% in size
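Potencies derive from concentration-effect curves fitted to normalized luminescence (CellTiter-Glo) of KB-V1 cells treated for 72 h at 37 degrees C in phenol-red-free DMEM containing 10% FBS.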
HT1080 IDH1KD tx: HT-1080 IDH1 knockdown cell toxicity (counter line) | Potency, µM (titrated, usually from 46.1 µM), for the others: top-dose activity, negative = toxicity, hits mostly cytotoxic | AID 686971 | hit rate 2% among 360,000 | HT-1080 IDH1 knockdown viability, ATP luminescence, 48 h;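 further: 0% = DMSO wells and -100% = cell-free medium wells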
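% activity derives from luminescence (CellTiter-Glo), normalised to DMSO and no-cell wells. HT-1080-IDH1KD cells, 750/well, had 48 h compound exposure at 37 °C.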
MCF10A rerep: inducers of DNA re-replication in MCF 10A breast cells; hit rate 2.9% among 350,000; MCF 10A DNA re-replication, Hoechst nuclear intensity, 48 h; Potency, µM (highest dose often 46.1 µM), for the others: at the top dose activity, positive = re-replication, usual class: activators; AID 624296; further: % of control where 0% means no effect; nearly all actives have a fitted effect of over 50% in size
HT1080-NT tox: kills 2HG-producing HT-1080-NT fibrosarcoma cells; Potency, µM (doses to about 46.1 µM), for inactives: at the highest dose activity, negative = less viability, actives largely listed as cytotoxic; HT-1080-NT fibrosarcoma viability, CellTiter-Glo ATP luminescence, 48 h; AID 686970; hit rate 1.6% among 360,000;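 further: NT is the 2HG producing partner of a matched IDH1 knockdown line; 0% = DMSO-treated cells and -100% = media-only wells without cells; nearly all actives have a fitted effect of over 55% in size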
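HT-1080-NT; 750 cells/well; 5% FBS RPMI; 48 h compound, 37 degrees C; CellTiter-Glo luminescence; curve fitting and curve-class assignment.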
* marks the source's active call; other numbers are inactive results; i = inactive; ? = inconclusive; . = not tested or not shown; [ ] = remark or other dose. Sampled rows, rich in hits. Any-hit rate of the full collection: about 8%. The call rests on the fitted dose curve; in most records, active means well fitted curve in the direction sought with a large enough effect; inconclusive means small, poorly fitted or top-dose-only effect, or another doubt; inactive means no such curve, though single readings can be large; an effect the other way counts as inactive or inconclusive. Potency means the concentration at half of the fitted maximal effect.

SMILES	SW480 rerep	KB-3-1 tox	KB-V1 cytotox	HT1080 IDH1KD tx	MCF10A rerep	HT1080-NT tox
CCC1CN(C(=O)Nc2ccccc2C(F)(F)F)c2ccccc2S1 (stereo not drawn)	.	i	i	.	.	.
CCOC(=O)[C@H](CCc1ccccc1)N[C@@H](C)C(=O)N1C(=O)N(C)C[C@H]1C(=O)O	-2%	.	.	.	0%	.
Cc1occc1C(=O)N/N=C/C1=C(N2CCOCC2)C(=C\c2ccc(Cl)cc2)/CC1	?	i	i	11%	18µM*	0%
O=C(c1c(F)cccc1F)N(Cc1ccccn1)C1CCCC1	-5%	i	21µM*	?	-6%	-2%
NC(=O)c1cccc(-c2ccnc3c2CC(C(=O)Nc2cccc(C(F)(F)F)c2)O3)c1 (stereo not drawn)	.	?	23µM*	?	.	?
Nc1nn(-c2ccccc2)c(N)c1N=Nc1ccccc1F	10µM*	?	4.6µM*	5.8µM*	8.2µM*	8.2µM*
OC[C@H]1O[C@@H](n2cnc3c(NC4CCCC4)nc(Cl)nc32)[C@H](O)[C@@H]1O	4%	i	i	7%	-9%	-4%
O=C(Nc1ncc(Cc2cccc([N+](=O)[O-])c2)s1)c1ccco1	-1%	5.8µM*	i	4.6µM*	?	?
COc1ccc(CNc2nc3ccccc3n2Cc2ccc(C)cc2)cc1OC	16%	i	3.3µM*	9%	?	-1%
Cc1ccc(-c2noc(-c3ccc(N4CCOCC4)c([N+](=O)[O-])c3)n2)cc1	.	i	i	.	.	.
Cc1ccc(NNC(=O)c2ccno2)c(C)c1	12%	i	i	7.3µM*	?	5.8µM*
CCSC1=NC2(CCN(C(=O)NC3CCCCC3)CC2)N=C1c1ccc(Cl)cc1	.	?	i	.	.	.
CC1(C(=O)Nc2ccc3c(c2)OCO3)CCN1Cc1cccc2c1OCO2 (stereo not drawn)	.	?	?	-7%	.	-19%
Cc1ccc(S(=O)(=O)Nc2ccccc2O)cc1	.	i	i	8%	.	-1%
COc1ccc(-c2ccc3ncnc(NCc4nc(C)cs4)c3c2)cc1OC	.	i	?	.	.	.
O=C(N/N=C/c1cccnc1)c1cc(-c2cccs2)nc2ccccc12	?	16µM*	?	?	?	?
CN(C)c1ccc(/C=C/c2ccc3ncccc3c2)cc1	.	i	i	.	.	.
Cc1ccnc(N/N=C/c2ccco2)n1	16µM*	i	i	-6%	2.9µM*	-6%
Cc1c(NC(=O)Nc2ccccc2C(F)(F)F)sc2nc3n(c(=O)c12)CCC(C)CC3 (stereo not drawn)	.	i	?	.	.	.
CC1CCc2c(sc(NC(=O)/C=C/c3cccs3)c2C(=O)O)C1 (stereo not drawn)	1%	18µM*	i	?	-6%	2%
COc1ccc(C)cc1N(C(=O)c1snc(C(N)=O)c1N)C(C(=O)NC1CCCCC1)c1ccc(C)o1 (stereo not drawn)	?	?	21µM*	?	26%	?
O=[N+]([O-])c1c(Nc2ccccc2O)cc(Cl)c2nonc12	-5%	?	?	5.8µM*	-3%	10µM*
COc1cccc(NC(=O)CCc2nc(-c3cccs3)no2)c1	-21%	i	i	?	-1%	7.3µM*
CC1=NNC(=O)/C1=C\c1cn(-c2ccccc2)nc1-c1ccc(Cl)cc1	12µM*	26µM*	16µM*	5.8µM*	3.7µM*	7.3µM*
CCOC(=O)C(=Cc1ccc(Br)cc1)C(=O)OCC	7.3µM*	?	16µM*	6.5µM*	1.6µM*	21µM*
SMILES	SW480 rerep	KB-3-1 tox	KB-V1 cytotox	HT1080 IDH1KD tx	MCF10A rerep	HT1080-NT tox
Cn1cc(/C=C(\C#N)C(=O)Nc2cccc([N+](=O)[O-])c2)c2ccccc21	?	?	i	16%	9.2µM*	14%
CCOC(=O)/C(=N\Nc1ccccc1Cl)N1CCN(Cc2ccccc2)CC1	-1%	i	3.7µM*	-2%	?	-5%
CCN1C(=O)c2cccc3c(S(=O)(=O)Nc4ccccc4)ccc1c23	13%	?	12µM*	-18%	23µM*	-5%
CCc1ccc(-n2nc(C)c3c(C)cc(=O)n(CC(=O)Nc4cc(C)ccc4C)c32)cc1	.	i	i	.	.	.
CCN(CC)CCNc1nc2c(c(=O)n(C)c(=O)n2C)n1C/C=C(/C)Cl	0%	i	i	4%	16µM*	0%
COc1cc2ccccc2cc1C(=O)N1CCc2ccccc21	?	?	i	?	16µM*	?
Cn1c2ccccc2c2cc(/C=N/NC(=O)c3ccc(N)cc3)ccc21	?	?	i	?	?	?
COc1ccc(C(=O)N2CCCC2)cc1S(=O)(=O)N1CCOCC1	-1%	23µM*	i	4%	-1%	5%
C/C(=N\NC(=S)NC(C)C)c1ccccc1	-2%	i	i	-1%	9%	4%
CCOC(=O)[C@]12CCCC=C1N(Cc1ccc3c(c1)OCO3)C(=O)[C@H](CC(=O)NCCCCc1ccccc1)C2	.	?	?	12µM*	.	?
CCCS(=O)(=O)c1c(S(=O)(=O)CCC)c2cc(C(C)(C)C)ccn2c1C(=O)c1ccccc1	.	i	i	.	.	.
CCCCCCOc1ccc(CC(=O)O)cc1	.	.	.	16%	.	13%
COC(=O)CC(c1ccc(F)cc1)n1c(C)ccc1C (stereo not drawn)	9%[1.84 µM]	i	i	-14%	23µM*	-14%
CN1CCN(c2nc3c(c(=O)n(C)c(=O)n3C)n2Cc2cccc(Br)c2)CC1	-22%	i	i	-4%	?	-5%
CCC(C)(C)C1CCC2(CC1)NC(=O)N(CC(=O)NCCc1c[nH]c3ccccc13)C2=O (stereo not drawn)	14%	?	21µM*	-14%	21%	-2%
CCOc1ccc(C2C(C(=O)OC)=CN(C(C)c3ccccc3)C=C2C(=O)OC)cc1 (stereo not drawn)	?	i	?	0%	16µM*	2%
